Reference: PubChem BioAssay (NCI)
The panel holds about 83,000 compounds, 20% with a hit somewhere; the sample as a whole holds those more often.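 Single-concentration screen, 48 h exposure, 96-well plates. Endpoint: percent growth. Below 10 = active.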 Values without a mark were called inactive. Calls of active or inactive are those of the source.

System: U251 CNS
Assay: NCI-60 one-dose screen, 48 h (100 = growth as untreated, 0 = no growth, -100 = all killed)
Conditions: 10 µM unless noted

Compound	growth
CN(C)Cc1ccccn1	99.4%
CCNCC(C)(C)O	104%
CCOS(=O)(=O)c1ccc([N+](=O)[O-])cc1	99.2%
CCCCCCCCCCCCSC1=C(Cl)C(=O)C(OC)=C(OC)C1=O	26%
CN(C(=S)S(=O)(=O)C12CC3CC(CC(C3)C1)C2)c1ccccc1	108%
N#Cc1ccc2nc[nH]c2c1	101%
CCCCCC#CC(=O)O	98.4%
CC(=O)C1C(=O)C(=O)N(c2ccc(Cl)c(Cl)c2)C1=O (centres undefined)	101%
CC(C)OCC(CCl)OC(=O)Nc1ccccc1 (centres undefined)	97.2%
COc1ccc(C(=O)/C(=N/Nc2ccccc2)c2ccc(OC)cc2)cc1	92.4%
Cc1cc(Nc2ccc3c(c2)OCO3)c2cc3c(cc2n1)OCO3	19.9%
NC(=O)N1CCOCC1	107%
CC(=O)Nc1ccc(O)c(C)c1	92.5%
COc1cccc2c1Cc1ccccc1-2	103%
C=COC(=O)CCOCC(CC)CCCC (centres undefined)	102%
N#C/C(=C\c1ccc(C#N)cc1)C(=O)c1ccccc1	94.3%
Cc1cccc(C)c1NC(=S)/N=C\c1c(O)[nH]c(=O)[nH]c1=O	96.8%
COc1ccc(C(=O)C(=O)c2ccccc2)cc1	101%
O=C1CSc2ccccc2N1	96.7%

Compound	growth
Cc1c(Cl)cccc1NC(=S)NC(=O)c1ccccc1	84.9%
CC(c1ccccc1)N(C)C (centres undefined)	102%
CCOC(=O)/C(O)=C(\C=N\C(=S)Nc1ccc(Cl)c(Cl)c1)C(=O)OCC	98.2%
CCC(=O)C1C(=O)c2ccccc2C1=O	105%
CCCCCCCCCc1ccc(OC(C)=O)cc1	97.9%
Nc1ncnc(Nc2ccc(C(F)(F)F)cc2)n1	94.2%
CCOP(=O)(OCC)/C(=C\N1C(=O)CC(=O)NC1=S)C(=O)OC	94.7%
C=CCOc1ccc(Cl)cc1Cl	106%
NNC(=O)N/N=C1\C(=O)N(c2nccs2)C(=O)C(=O)C1c1nc2ccccc2s1 (centres undefined)	80%
Cc1cc(Cl)cc(Cc2cc(Cl)cc(C)c2O)c1O	8.37% (active)
C=CCN1CCCC1=O	102%
COc1cc(C(=O)O)c(O)c(C(C)(C)C)c1	95.2%
CC(=O)OCC1OC(n2cnc3c(=S)nc(N)[nH]c32)C(OC(C)=O)C1OC(C)=O (centres undefined)	93.1%
CCC(=O)Oc1ccc2ccccc2c1	93.9%
CCOC(=O)C(=O)CC(=O)c1ccccc1	93.3%
Cc1ccc(NCN2C(=O)c3ccccc3C2=O)c(C)n1	103%
CC(C)c1ncc([N+](=O)[O-])n1C	104%
O=C(O)c1c[nH]c2ccccc2c1=O	93.9%

System: PC-3 prostate
Assay: as above
Conditions: 10 µM unless noted

Compound	growth
CN(C)Cc1ccccn1	90.3%
CCNCC(C)(C)O	91.5%
CCOS(=O)(=O)c1ccc([N+](=O)[O-])cc1	97.9%
CCCCCCCCCCCCSC1=C(Cl)C(=O)C(OC)=C(OC)C1=O	23.1%
CN(C(=S)S(=O)(=O)C12CC3CC(CC(C3)C1)C2)c1ccccc1	82.8%
N#Cc1ccc2nc[nH]c2c1	105%
CCCCCC#CC(=O)O	98.2%
CC(=O)C1C(=O)C(=O)N(c2ccc(Cl)c(Cl)c2)C1=O (centres undefined)	96.9%
CC(C)OCC(CCl)OC(=O)Nc1ccccc1 (centres undefined)	98.8%
COc1ccc(C(=O)/C(=N/Nc2ccccc2)c2ccc(OC)cc2)cc1	78.2%
Cc1cc(Nc2ccc3c(c2)OCO3)c2cc3c(cc2n1)OCO3	10.6%
NC(=O)N1CCOCC1	87.1%
CC(=O)Nc1ccc(O)c(C)c1	87%
COc1cccc2c1Cc1ccccc1-2	91.1%
C=COC(=O)CCOCC(CC)CCCC (centres undefined)	98.2%
N#C/C(=C\c1ccc(C#N)cc1)C(=O)c1ccccc1	87.6%
Cc1cccc(C)c1NC(=S)/N=C\c1c(O)[nH]c(=O)[nH]c1=O	96%
COc1ccc(C(=O)C(=O)c2ccccc2)cc1	104%
O=C1CSc2ccccc2N1	93.1%

Compound	growth
Cc1c(Cl)cccc1NC(=S)NC(=O)c1ccccc1	89.2%
CC(c1ccccc1)N(C)C (centres undefined)	88.6%
CCOC(=O)/C(O)=C(\C=N\C(=S)Nc1ccc(Cl)c(Cl)c1)C(=O)OCC	86.9%
CCC(=O)C1C(=O)c2ccccc2C1=O	92.2%
CCCCCCCCCc1ccc(OC(C)=O)cc1	94.1%
Nc1ncnc(Nc2ccc(C(F)(F)F)cc2)n1	89.6%
CCOP(=O)(OCC)/C(=C\N1C(=O)CC(=O)NC1=S)C(=O)OC	97.8%
C=CCOc1ccc(Cl)cc1Cl	88.2%
NNC(=O)N/N=C1\C(=O)N(c2nccs2)C(=O)C(=O)C1c1nc2ccccc2s1 (centres undefined)	82.6%
Cc1cc(Cl)cc(Cc2cc(Cl)cc(C)c2O)c1O	-7.63% (active)
C=CCN1CCCC1=O	94.6%
COc1cc(C(=O)O)c(O)c(C(C)(C)C)c1	97.6%
CC(=O)OCC1OC(n2cnc3c(=S)nc(N)[nH]c32)C(OC(C)=O)C1OC(C)=O (centres undefined)	104%
CCC(=O)Oc1ccc2ccccc2c1	77%
CCOC(=O)C(=O)CC(=O)c1ccccc1	89.4%
Cc1ccc(NCN2C(=O)c3ccccc3C2=O)c(C)n1	101%
CC(C)c1ncc([N+](=O)[O-])n1C	102%
O=C(O)c1c[nH]c2ccccc2c1=O	97.6%
